According to PubChem BioAssay AID1063 (University of Pittsburgh Molecular Library Screening Center, 2008):
In all, about 200,000 compounds went through this assay and about 18,000 (9%) were called active. This excerpt belongs to a sample that is enriched for actives. Values without a mark were called inactive. Cut-off read from the data, not from the text of the source: active = inhibition above about 50%; inactive = the rest.

Test: antileishmanial activity against promastigotes – primary screen (AID 1063);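 note: promastigotes grown with compound for 44 hours at 28 °C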
Settings: Leishmania major promastigotes, resazurin fluorescence viability; at 10 µM; hits give high values

| SMILES | inhibition |
| --- | --- |
| O=C(NCCc1ccc(F)cc1)c1n[nH]c2ccccc12 | 3.08% |
| COc1ccc(C(=O)CN(C(=O)c2ccc(Cl)cc2)N2C(=O)c3ccccc3C2=O)cc1 | -4.51% |
| CCN(CC)CCNC(=O)Cn1cnc2sc(C)c(S(=O)(=O)N3CCOCC3)c2c1=O | -1.31% |
| CCN(CCn1cccn1)Cc1cn[nH]c1-c1ccc(OC)cc1F | 2.85% |
| COc1cc(NC(=O)CN(C)S(=O)(=O)c2ccc3nc(C)sc3c2)cc(OC)c1 | 13% |
| Cc1nnc(SCC(=O)NCc2ccccc2)s1 | -9.92% |
| Cc1nn(CC(=O)NCc2ccccn2)c(C)c1[N+](=O)[O-] | -2.73% |
| CCOC(=O)c1c(C)[nH]c(C2=NNC(=NC(C)COC)SC2)c1C (stereo unspecified) | 8.5% |
| O=c1c2ccccc2nc(CSc2nnnn2-c2ccccc2)n1-c1ccccc1 | -5.4% |
| Cc1noc(C)c1S(=O)(=O)Nc1ccc(C(=O)N2CCN(c3ccc(F)cc3)CC2)cc1 | 4.11% |
| CCOC(=O)N1CCN(CC(=O)Nc2ccc(F)cc2)CC1 | -5.71% |
| NC(=O)c1ccc(N2CCOCC2)nc1 | 2.59% |
| O=C(NNC(=O)c1ccc(Cl)cc1Cl)c1cccs1 | -10.1% |
| COc1ccccc1-c1noc(CSc2nc(C)cc(=O)[nH]2)n1 | -6.37% |
| C=CCn1c(=N)n(CC(O)COc2ccc(OC)cc2)c2ccccc21 (stereo unspecified) | 34.9% |
| O=C(CN1C(=O)C2C3C=CC(C3)C2C1=O)Nc1nc(-c2ccccn2)cs1 (stereo unspecified) | 97.2% (active) |
| CCCCNC(=O)CCn1c(=O)c2ccccc2n(Cc2cc(C)ccc2C)c1=O | 58% (active) |
| Cc1cccc(N2CCN(C(c3ccc(N(C)C)cc3)c3nnnn3C(C)(C)C)CC2)c1C (stereo unspecified) | 11.3% |
| Cc1cccc(-n2c(N)cc(=O)nc2SC(C)C(=O)NC2CCCCC2)c1 (stereo unspecified) | 55.9% (active) |
| COc1ccc(OCC(=O)Nc2ccc(N3CCC(C)CC3)cc2)cc1 | 8.72% |
| C/C(=N\OC(=O)c1ccccc1)c1c(C)nc2cc(C)ccn12 | 5.76% |
| CC(C)(C)SCCNC(=O)c1cccc([N+](=O)[O-])c1 | 45.2% |
| Cc1ccc(C(=O)N2CCCC(c3ccccc3)=N2)cc1 | 16.1% |
| CCSc1nc(C)c(CCOc2cccc(C)c2)c(=O)[nH]1 | -3.36% |

| SMILES | inhibition |
| --- | --- |
| CC(C)c1nc2sc3c(c2c(=O)n1N)CC(C)(C)OC3 | -0.56% |
| CCC(=O)c1ccc(N2CCN(C(=O)c3cc([N+](=O)[O-])ccc3F)CC2)c(F)c1 | 12.8% |
| COc1cccc2cc(C(C)N(CCCN3CCOCC3)C(=O)Nc3ccc(Cl)cc3)oc12 (stereo unspecified) | 48.2% |
| N#CCSc1nn(-c2ccc(F)cc2)c(=S)s1 | -4.75% |
| CC(=O)Nc1ccc(S(=O)(=O)Nc2nccc(/C=C/c3ccccc3F)n2)cc1 | -6.64% |
| O=C(Nn1c(-c2ccc(Cl)cc2)nc2ccccc2c1=O)c1cccnc1Cl | 55.3% (active) |
| O=C(NCc1cccs1)C1CCN(S(=O)(=O)c2ccc(Cl)cc2)CC1 | -6.16% |
| CC(=O)Nc1ccc(Nc2nc3c(S(=O)(=O)c4ccc(C)c(C)c4)nnn3c3ccccc23)cc1 | 3.4% |
| CCOC(=O)N1CCN(C(c2cccnc2)c2ccc3cccnc3c2O)CC1 (stereo unspecified) | 100% (active) |
| CCN(CC)CCNCc1ccc(OCc2ccc(Cl)nc2)c(OC)c1 | -3.17% |
| CCc1ccc(Oc2nc([N+](=O)[O-])nn2C)cc1 | 12.5% |
| O=C(COc1ccccc1F)NC1CC1 | -1.88% |
| COc1ccccc1C(c1nnnn1CC1CCCO1)N1CCN(c2ccccc2)CC1 (stereo unspecified) | 6.1% |
| Cc1ccc(Sc2ccncc2S(N)(=O)=O)cc1 | 84.9% (active) |
| O=C1COc2ccc(C(=O)COC(=O)C3CC(O)CN3S(=O)(=O)c3ccc(Cl)cc3)cc2N1 (stereo unspecified) | -7.23% |
| COc1ccc(C(=O)Nc2ccccc2C(=O)N/N=C/c2ccccc2OC)cc1 | 6.31% |
| O=C(c1ccc2c(c1)N(Cc1ccc(F)cc1)C(=O)c1ccccc1S2(=O)=O)N1CCN(c2ccccn2)CC1 | 97% (active) |
| CNC(=O)COC(=O)c1cc(-c2ccc(OC)cc2)nc2ccccc12 | 6.03% |
| c1ccc(C2c3[nH]c4ccccc4c3CCN2Cc2cccn2-c2cccnc2)nc1 (stereo unspecified) | 0.1% |
| CCCNS(=O)(=O)c1ccc2c(c1)CCCN2C(C)=O | -1.63% |
| Cc1ccc(OCCCC(=O)N2CCOCC2)c(C)c1 | -2.9% |
| NC(N)=N/N=C/c1ccc(Cl)c([N+](=O)[O-])c1 | 100% (active) |
| O=C(CSc1ccc(-c2ccc(F)cc2)nn1)Nc1ccc2c(c1)OCCO2 | -7% |
| CCC1(CC)NC(=O)N(Cc2nc3ccccc3s2)C1=O | -8.89% |

| SMILES | inhibition |
| --- | --- |
| O=C(c1ccc(CSc2ccccc2)cc1)N1CCCCCC1 | -6.75% |
| COc1ccc(Cc2nnc(N/N=C/c3ccccc3O)[nH]c2=O)cc1OC | 97.4% (active) |
| CC(=O)NC1=NN(C(C)=O)C(C)(c2ccc(Cl)s2)S1 (stereo unspecified) | 37.2% |
| Cc1cccc2nc(CSc3nc4[nH]ncc4c(=O)n3-c3cccc(Cl)c3)cc(=O)n12 | 56.1% (active) |
| COC(=O)c1ccc(-n2cnc3ccccc32)nc1 | 25% |
| Cc1cc(C(=O)Nc2ccccc2N2CCOCC2)c2ccccc2n1 | 1.07% |
| NC(=O)COc1ccc(C23CC4CC(CC(C4)C2)C3)cc1 | 2.36% |
| CCNC(=O)CSc1nc(-c2ccccc2)cs1 | 3.19% |
| CCCC1=Nc2cc(C(=O)NCc3ccco3)ccc2Sc2ccccc21 | 91.3% (active) |
| O=C(Nc1nc(-c2cccnc2)cs1)c1ccccc1F | -2.37% |
| CC(C)(C)c1ccc(C(=O)NCCC(=O)NCc2ccco2)cc1 | -5.5% |
| COc1cccc(/C=N/Nc2cc(C)nc(-c3ccccc3O)n2)c1O | 71.2% (active) |
| Cc1coc(C)c1C(=O)CC1(O)C(=O)N(C)c2ccc(Cl)cc21 (stereo unspecified) | 1.6% |
| Clc1ccc(-n2nnnc2-c2cnc(-c3ccccn3)nc2-c2cccs2)cc1 | 61.2% (active) |
| CC(Sc1nc2cc(Cl)ccc2s1)C(=O)Nc1ccc2c(c1)OCO2 (stereo unspecified) | 3.45% |
| CC(=O)NC1C(OCc2ccccc2)OC(COC(C)=O)C(OC(C)=O)C1OC(C)=O (stereo unspecified) | 55.7% (active) |
| O=C(Cc1c(F)cccc1Cl)Nc1ccc(-n2cnnn2)cc1 | 1% |
| Cc1ccccc1Nc1nc(N)nc(CSc2nnc3ccccn23)n1 | -7.89% |
| COc1ccc(Cl)cc1NC(=O)CN(C)Cc1ccc(OC)c(OC)c1 | 1.17% |
| O=C(COC(=O)C1CCCCC1)Nc1ccc([N+](=O)[O-])cc1 | -5.31% |
| COC(=O)c1sccc1NC(=O)c1cc(OC)c(OC)c(OC)c1 | 8.27% |
| COc1ccc(CCNC2=C(Cl)C(=O)N(Cc3ccccc3)C2=O)cc1OC | 8.4% |
| CCOC(=O)c1ccccc1NC(=S)N1CCC(C(N)=O)CC1 | 4.08% |
| CN1CCNC(=O)C1CC(=O)N1CC=C(c2ccc(F)cc2)CC1 (stereo unspecified) | -0.97% |

| SMILES | inhibition |
| --- | --- |
| COC(=O)Cn1c(=NC(=O)c2cc(OC)c(OC)c(OC)c2)sc2cc(OC)ccc21 | 55.3% (active) |
| NC(=O)Cc1nc2scc(-c3ccc(Cl)cc3)c2c(=O)[nH]1 | 5.26% |
| COc1ccc2c(c1)C(SCC(=O)NCc1ccccc1)CC(C)(C)O2 (stereo unspecified) | -6.83% |
| O=C(COc1ccc([N+](=O)[O-])cc1)Nc1ccc(N2CCCC2)cc1 | 86.2% (active) |
| COc1ccc(NC(=O)COC(=O)c2ccncc2)c(OC)c1 | -3.38% |
| CCc1nc(C)cn1S(=O)(=O)c1cc([N+](=O)[O-])ccc1Cl | 89.9% (active) |
| Nc1ccc(OCC(O)C[n+]2ccc(CCS(=O)(=O)[O-])cc2)cc1 (stereo unspecified) | -3.78% |
| N#CCC(=O)N/N=C/c1ccc(SCC(=O)Nc2ccccc2)o1 | -1.51% |
| Cc1cccc(C)c1NC(=O)C(c1ccccc1)N1CC(=O)Nc2ccccc21 (stereo unspecified) | 57.2% (active) |
| CC(=O)c1ccc(NC(=O)CSC(=S)N2CCCC2)cc1 | -5.47% |
| COc1cc(/C=C2/C(=O)ON=C2C)ccc1OCc1ccccc1F | 33.4% |
| CC1=C(C(=O)Nc2cc(C)ccn2)C(c2cnn(C)c2)C2=C(CC(c3ccccc3)CC2=O)N1 (stereo unspecified) | 1% |
| O=C(O)C1CC(=O)N(Cc2cccnc2)C1 (stereo unspecified) | -7.68% |
| O=C(CCN1C(=O)c2ccccc2C1=O)Nc1ccncc1 | -8.03% |
| Cc1c(NC(=O)CCC2CCCCC2)cc(C(=O)N2CCOCC2)cc1[N+](=O)[O-] | -3.89% |
| Clc1ccc(-c2cc(C3CCNCC3)[nH]n2)c(Cl)c1 | 94.3% (active) |
| Cc1nc2c(-c3ccc(F)cc3)c(C)nn2c(C)c1CCC(=O)NCc1ccco1 | -2.49% |
| COC(=O)c1cc(NC(=O)c2cccnc2)ccc1N1CCOCC1 | -4.83% |
| O=[N+]([O-])c1cc(S(=O)(=O)N2CCCC2)ccc1NN=C1CCCC1 | 72.8% (active) |
| Cc1[nH]c2ccccc2c1SCC(=O)Nc1nccs1 | 2.27% |
| CC(=O)N1CCc2cc(Br)cc(S(=O)(=O)CCC(=O)Nc3c(C)n(C)n(-c4ccccc4)c3=O)c21 | -1.11% |
| CNS(=O)(=O)c1cnccc1N1CCN(c2cccc(C)c2)CC1 | 8.07% |
| Cc1cc(C)nc(NNC2=CC(=O)CC(C)(C)C2)n1 | -7.56% |
| O=C(CP(=O)(c1ccccc1)c1ccccc1)N1CCOCC1 | -9.31% |
